Ten compounds from PubChem BioAssay (Tox21) can be followed below.

Several values for one entry are separate records, joined by “and”; a condition that tells them apart may be missing. Equal values may be shown once. Records with an inconclusive call do not appear. Where a structure was tested more than once in an assay, its records may differ in their call. Activity calls are given as the source filed them. Unless noted, the call rests on the fitted dose curve; in most records, active means well fitted curve in the direction sought with a large enough effect in the repeat runs; inconclusive means weak or mixed curves; inactive means no such curve, though single readings can be large; an effect the other way counts as inactive or inconclusive.

Experiment [1] in a line: qHTS assay to identify small molecule agonists of the vitamin D receptor (VDR) signaling pathway - cell viability counter screen (AID 743224). Further: nearly all actives have a fitted effect of over 50% in size. Further: potency means the concentration at half of the fitted maximal effect. Put shortly: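 Here cell health was gauged by luminescent ATP detection (CellTiter-Glo, 30 min RT) in VDR-bla cells that had been incubated with test compounds for 16 h at 37C and 5% CO2.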
The nature of experiment [2]: qHTS assay to identify small molecule antagonists of the vitamin D receptor (VDR) signaling pathway - cell viability counter screen (AID 743225). Further: nearly all actives have a fitted effect of over 50% in size. Put shortly: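 Cells (VDR-UAS-bla HEK 293T) are plated, rested 4 h at 37C, dosed with compound and 3 nM final 1-alpha,25-dihydroxy vitamin D3, and incubated 16 h. Viability is taken from CellTiter-Glo luminescence in the reporter wells.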

Experiment [3] can be described thus: qHTS assay to identify small molecule agonists of the endoplasmic reticulum stress response signaling pathway (AID 1159516; active means well fitted activation curve with a large enough effect in the signal ratio in the repeat runs, not every such curve was filed as active; the % refers to the signal ratio). Put shortly: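 Reporter HeLa cells (ESRE-beta-lactamase) underwent 5 hr compound incubation at 37 C and 5% CO2 in quantitative HTS format. Detection followed 2 hr of FRET substrate loading at room temperature.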
Experiment [4] in a line: qHTS assay to identify small molecule agonists of the endoplasmic reticulum stress response signaling pathway - cell viability counter screen (AID 1159517; calls by dose curve;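 further: HeLa cells carrying an ER stress response element beta-lactamase reporter; series mostly up to about 61 µM; nearly all actives have a fitted effect of over 50% in size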). The method, boiled down: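 ESRE-bla HeLa cells, 1,500 per well, seeded overnight then treated with compounds for 5 hr at 37 C. After the beta-lactamase read, viability in the same wells is measured by CellTiter-Glo luminescence after 30 min at room temperature.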

A short description of experiment [5]: qHTS assay to identify small molecule antagonists of the retinoid-related orphan receptor gamma (ROR-gamma) signaling pathway - cell viability counter screen (AID 1159520). Further: nearly all actives have a fitted effect of over 50% in size. Put shortly: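 Tet-on ROR gamma CHO cells were given compounds for 2 hr, then doxycycline hyclate at 1 uM final, and incubated 16 hr at 37 C. Viability was measured as ATP content by CellTiter-Glo luminescence.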

Experiment [6] can be described thus: qHTS assay to identify small molecule agonists of the AP-1 signaling pathway - cell viability counter screen (AID 1159525; calls by dose curve; further: nearly all actives have a fitted effect of over 55% in size). Put shortly:
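AP-1-bla ME-180 cells in Opti-MEM with 0.5% dialyzed FBS, compound exposure 5 h at 37 C in 15-point titration. Viability read in the same wells as ATP content by CellTiter-Glo luminescence, normalised to tetra-n-octylammonium bromide and DMSO controls.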

Experiment [7] is described as follows: qHTS assay to identify small molecule agonists of the AP-1 signaling pathway (AID 1159526; calls by dose curve).
For experiment [8], the target named is Retinoic acid receptor RXR-alpha (Homo sapiens) (UniProt P19793). The experiment in a line: qHTS assay to identify small molecule agonists of the RXR signaling pathway (AID 1159527; calls by dose curve; further: nearly all actives have a fitted effect of over 35% in size; further: potency means the concentration at half of the fitted maximal effect). Put shortly:
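qHTS of the Tox21 10K library in GeneBLAzer RXR-alpha HEK 293T cells carrying a beta-lactamase reporter […]; 16 hr treatment, 9-cis retinoic acid as agonist control, FRET read-out.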

A short description of experiment [9]: qHTS assay to identify small molecule agonists of the RXR signaling pathway - cell viability counter screen (AID 1159529). Put shortly: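 Cell viability is measured by CellTiter-Glo luminescence, 30 min at room temperature, in wells already read for beta-lactamase. Engineered HEK 293T cells (RXR-alpha-UAS-bla) are dosed 16 hr at 37 C. Tetraoctyl ammonium bromide serves as positive control.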

Experiment [10] can be described thus: qHTS assay to identify small molecule antagonists of the retinoid acid receptor (RAR) signaling pathway - cell viability counter screen (AID 1159551). Further: nearly all actives have a fitted effect of over 35% in size. The method, boiled down:
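Seed C3RL4 cells; next day add compound, then retinol to 1 uM final; incubate 6 h at 37 C; add CellTiter-Glo; read luminescence after 30 min at RT.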

Experiment [11] addresses Nuclear receptor ROR-gamma (Homo sapiens) (UniProt P51449). The experiment in a line: qHTS assay to identify small molecule antagonists of the retinoid-related orphan receptor gamma (ROR-gamma) signaling pathway (AID 1159521; further: nearly all actives have a fitted effect of over 50% in size; further: potency means the concentration at half of the fitted maximal effect). Put shortly: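 RORγ antagonism is scored from reduced reporter luminescence in Tet-on CHO cells. Induction used 1 uM final doxycycline hyclate for 16 h at 37 C, following a 2 h compound exposure.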

Experiment [12] is described as follows: qHTS assay to identify small molecule antagonists of the retinoic acid receptor (RAR) signaling pathway (AID 1159552; further: nearly all actives have a fitted effect of over 50% in size). The method, boiled down: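 Quantitative HTS in C3RL4 RARE-luciferase reporter cells. Compounds were added with 1 uM (final) retinol; luminescence was read after 6 hr.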
Experiment [13] in a line: qHTS assay to identify small molecule agonists of the retinoic acid receptor (RAR) signaling pathway (AID 1159553). The method, boiled down:
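Activation of retinol signaling was monitored via a RARE luciferase reporter in C3RL4 cells. After 6 hr compound treatment at 37 C, detection reagent was added for 30 min at room temperature before luminescence reading.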

Experiment [14] in a line: qHTS assay to identify small molecule antagonists of the estrogen related receptor (ERR) signaling pathway - cell viability counter screen (AID 1224818).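 Further: series mostly up to about 46 µM; viability measured after 17.5 h of compound exposure.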 The method, boiled down: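 In the same ERR cell assay, compound-treated wells (17.5 h, 37 C) were multiplexed with a fluorogenic viability reagent, CellTiter-Fluor, read after 30 min to flag cytotoxic substances.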
Experiment [15] in a line: qHTS assay to identify small molecule antagonists of the estrogen related receptor signaling pathway with the pleiotropic PPARgamma coactivator (PGC) cell viability counter screen (AID 1224822; further: series mostly up to about 46 µM). Put shortly:
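Compounds in DMSO, with positive and negative controls, were applied to PGC/ERR cells (2,000/well) and left 17.5 h at 37 C before CellTiter-Fluor detection.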

Sequence of Retinoic acid receptor RXR-alpha (Homo sapiens) (P19793 whole entry, looked up): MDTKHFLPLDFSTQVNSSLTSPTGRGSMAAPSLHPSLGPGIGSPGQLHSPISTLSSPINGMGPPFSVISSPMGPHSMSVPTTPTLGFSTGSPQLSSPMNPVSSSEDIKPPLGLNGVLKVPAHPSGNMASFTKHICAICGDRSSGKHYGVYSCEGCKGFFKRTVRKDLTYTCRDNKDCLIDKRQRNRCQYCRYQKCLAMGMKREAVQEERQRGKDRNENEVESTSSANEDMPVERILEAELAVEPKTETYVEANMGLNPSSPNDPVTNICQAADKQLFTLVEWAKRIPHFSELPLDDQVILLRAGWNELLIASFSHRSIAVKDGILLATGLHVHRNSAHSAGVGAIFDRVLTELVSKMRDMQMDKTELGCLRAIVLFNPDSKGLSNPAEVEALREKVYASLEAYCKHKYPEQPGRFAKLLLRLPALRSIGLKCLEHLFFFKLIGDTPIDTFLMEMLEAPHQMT

`CNNCc1ccc(C(=O)NC(C)C)cc1`: the Potency result in [1], in [2], in experiment [3], in [4], in [5] and in [6] was “inactive” in each case. Also, the Potency entry in [7], in experiment [8], in [9] and in [10] was “inactive” in each case.
Regarding `CN1[C@@H]2CC(OC(=O)[C@H](CO)c3ccccc3)C[C@H]1[C@@H]1O[C@@H]12` (some centres undefined), the Potency entry in experiment [1], in [2], in experiment [3], in [4], in experiment [5] and in [11] was “inactive” each time. Also, the Potency result in experiment [6], in experiment [7], in [9] and in [10] was “inactive” each time.
As to `F[B-](F)(F)F`, the Potency entry in experiment [1], in experiment [2], in experiment [3], in experiment [4], in [5] and in experiment [6] was “inactive” each time. For the same compound, the Potency entry in experiment [7], in [8], in [9] and in [10] was “inactive” in each case. Moreover, the Potency result in [11] was “inactive and 49.2 µM (active)”.
On to `CC1(C)S[C@@H]2[C@H](NC(=O)[C@H](N)c3ccccc3)C(=O)N2[C@H]1C(=O)O`, for which the Potency result in [1], in experiment [2], in experiment [3], in experiment [4], in experiment [5] and in [6] was “inactive” each time. Further, the Potency result in [7], in [8], in [9] and in experiment [10] was “inactive” throughout.
Consider `Cc1cc(C)nc(NS(=O)(=O)c2ccc(N)cc2)n1`, for which the Potency result in experiment [1], in experiment [2], in experiment [3], in experiment [4], in experiment [5] and in experiment [6] was “inactive” throughout. Moreover, the Potency entry in experiment [7], in [9], in experiment [10], in experiment [12] and in [13] was “inactive” each time. For the same compound, the Potency in [8] was 14 µM (active) and inactive.
For `CCOC(N)=O`, the Potency result in [1], in experiment [2], in experiment [3], in [4], in experiment [5] and in experiment [11] was “inactive” each time. Further, the Potency result in [6], in experiment [7], in experiment [8], in experiment [9] and in experiment [10] was “inactive” each time.
Take `Cc1cn([C@H]2C=C[C@@H](CO)O2)c(=O)[nH]c1=O`: the Potency result in [1], in [2], in [3], in experiment [4], in experiment [5] and in experiment [11] was “inactive” throughout. Besides, the Potency entry in experiment [6], in experiment [7], in experiment [9], in [10] and in experiment [15] was “inactive” each time. For the same compound, the Potency result in [8] is “inactive and 17.4 µM (active)”. The compound was classed as inactive in [14].
Consider `CCOc1ccc(NC(C)=O)cc1`, for which the Potency entry in [1], in experiment [2], in [3], in experiment [4], in experiment [5] and in experiment [11] was “inactive” in each case. The Potency entry in [6], in experiment [7], in experiment [8], in experiment [9] and in [10] was “inactive” throughout.
In the case of `CCc1nc(N)nc(N)c1-c1ccc(Cl)cc1`, in [1], the Potency was 17.4 µM (active). Further, the Potency entry in experiment [3], in [4], in [5], in experiment [11], in [6] and in experiment [8] was “inactive” each time. Besides, the Potency result in experiment [10] was “inactive”.
`CCCc1cc(=O)[nH]c(=S)[nH]1`: the Potency entry in [1], in [2], in experiment [3], in experiment [4], in experiment [5] and in experiment [11] was “inactive” in each case. Further, the Potency result in experiment [6], in experiment [7], in experiment [8], in experiment [9], in experiment [10] and in experiment [12] was “inactive” throughout. Moreover, the Potency result in experiment [13] is “inactive”.
